32 compounds from the supplement of paper PMC4371806 can be followed below.

This assay has as its system Escherichia coli BW25113. Nature of the assay: plate-normalized OD600 growth (mean of duplicates) (OD600 (normalized)); higher = more growth (less inhibition). Conditions: 10 µM. As for the experimental part: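 E. coli BW25113 in LB (100 µl, 96-well, no shaking) was exposed to 10 µM of each compound (here the ChemBridge subset of a ~30,000-member library) and grown at 37°C for 24 h or 15°C for 48 h, in duplicate. Growth was read as OD600 and the duplicate ODs were normalized across screening plates to correct plate-to-plate variation.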

Molecules are shown by their SMILES. Over roughly 1,600 compounds, “plate-normalized OD600 growth (mean of duplicates)” has its median near 0.31; the lowest 2% begin near 0.23. Shown is part of a subset that was picked to be rich in the lowest values.

With `O=C1c2ccccc2C(=O)C1c1nc2ccccc2[nH]1`, the “plate-normalized OD600 growth” value (temperature: 15°C, 48 h) is 0.269 and the “plate-normalized OD600 growth” value (temperature: 37°C, 24 h) was 0.667.
Take `COc1ccc(N(C(=O)c2ccc(F)cc2)C2=CC3CCC(C2)N3C)cc1` (centres undefined): the “plate-normalized OD600 growth” value was found to be 0.247 (temperature: 15°C, 48 h) and 0.619 (temperature: 37°C, 24 h).
In the case of `CCCC(=O)NC(c1ccccc1)c1ccccc1`, the “plate-normalized OD600 growth” value was 0.265 (temperature: 15°C, 48 h) and 0.637 (temperature: 37°C, 24 h).
On the same counts, the results for `COc1ccccc1N1C(=O)CC(N2CCN(c3ccc([N+](=O)[O-])cc3)CC2)C1=O` (centres undefined) are 0.282 and 0.637.
For `O=C(O)c1ccc2c(c1)C(=O)N(c1c[nH]c(=O)[nH]c1=O)C2=O`, the “plate-normalized OD600 growth” value by setting is: (temperature: 15°C, 48 h) 0.239; (temperature: 37°C, 24 h) 0.592.
With `N#CCCN(CCN1CCCC1)S(=O)(=O)c1cccc2nsnc12`, the “plate-normalized OD600 growth” value reads like this: (temperature: 15°C, 48 h) 0.253; (temperature: 37°C, 24 h) 0.624.
The like results for `COc1ccc(C(C)=O)cc1Cc1c(O)nc(SC)[nH]c1=O` were, in that order, 0.247 and 0.629.
The like results for `O=C(c1ccco1)N1CCN(c2ccc([N+](=O)[O-])cc2)CC1` were, in that order, 0.244 and 0.617.
Consider `COc1cccc(OC)c1C(=O)N1CCN(Cc2cccc([N+](=O)[O-])c2)CC1`, for which the “plate-normalized OD600 growth” value reads like this: (temperature: 15°C, 48 h) 0.266; (temperature: 37°C, 24 h) 0.645.
On to `O=C1CCCc2occ(-c3ccc([N+](=O)[O-])cc3)c21`, for which the “plate-normalized OD600 growth” value (temperature: 15°C, 48 h) worked out at 0.253 and the “plate-normalized OD600 growth” value (temperature: 37°C, 24 h) came out at 0.634.
On the same counts, the results for `COc1ccc(NCc2ccc(Cl)cc2Cl)cc1OC` are 0.22 and 0.625.
On to `Cc1cc(C)c(S(=O)(=O)Nc2cc(C)on2)c(C)c1`, for which the “plate-normalized OD600 growth” value reads like this: (temperature: 15°C, 48 h) 0.243; (temperature: 37°C, 24 h) 0.612.
As for `N#Cc1c(NC(=O)c2cc3ncc(Br)cn3n2)sc2c1CCCC2`, the “plate-normalized OD600 growth” value is, setting by setting: (temperature: 15°C, 48 h) 0.263; (temperature: 37°C, 24 h) 0.623.
As to `CN1CCC(NCc2ccccc2F)CC1`, the “plate-normalized OD600 growth” value by setting is: (temperature: 15°C, 48 h) 0.212; (temperature: 37°C, 24 h) 0.645.
Turning to `Cn1c2ccccc2c2nc3ccc([N+](=O)[O-])cc3cc21`, the “plate-normalized OD600 growth” value is, setting by setting: (temperature: 15°C, 48 h) 0.249; (temperature: 37°C, 24 h) 0.639.
With `CC(C)(C)c1ccccc1OCCCCSC#N`, the “plate-normalized OD600 growth” value turned out to be 0.209 (temperature: 15°C, 48 h) and 0.619 (temperature: 37°C, 24 h).
Turning to `CCN(CC)CCN(C)C/C=C/c1ccccc1`, the “plate-normalized OD600 growth” value turned out to be 0.208 (temperature: 15°C, 48 h) and 0.608 (temperature: 37°C, 24 h).
On the same counts, the results for `Cc1cc(=O)[nH]c(SCC(=O)Nc2ccc(Br)cc2)c1C#N` are 0.214 and 0.594.
In the case of `N#CC1=C(N)N2C(=C(C#N)C1c1c(F)cccc1Cl)Sc1ccccc12` (centres undefined), the “plate-normalized OD600 growth” value turned out to be 0.27 (temperature: 15°C, 48 h) and 0.622 (temperature: 37°C, 24 h).
In the case of `CC(C)(C)c1ccccc1OCCCSC#N`, the “plate-normalized OD600 growth” value by setting is: (temperature: 15°C, 48 h) 0.233; (temperature: 37°C, 24 h) 0.622.
The like results for `CC(c1ccccc1)N1CCC(=O)C2=C1CCCC2` (centres undefined) were, in that order, 0.241 and 0.604.
For `N#CC1=C(N)NC(SCC(=O)Nc2ccc(Br)cc2)=C(C#N)C12CCCCC2`, the “plate-normalized OD600 growth” value turned out to be 0.252 (temperature: 15°C, 48 h) and 0.586 (temperature: 37°C, 24 h).
On to `CCCCOc1ccc(CN2CCC(O)CC2)cc1`, for which the “plate-normalized OD600 growth” value (temperature: 15°C, 48 h) stood at 0.272 and the “plate-normalized OD600 growth” value (temperature: 37°C, 24 h) amounted to 0.664.
For `CC(Nc1cc(=O)n(C)c(=O)[nH]1)c1ccccc1` (centres undefined), the “plate-normalized OD600 growth” value is, setting by setting: (temperature: 15°C, 48 h) 0.254; (temperature: 37°C, 24 h) 0.611.
For the compound `c1ccc(CCCN2CCOCC2)cc1`, the “plate-normalized OD600 growth” value is 0.251 (temperature: 15°C, 48 h) and 0.615 (temperature: 37°C, 24 h).
Regarding `O=C(c1sc2ccccc2c1Cl)N1CCN(CCN2C(=O)C3C4C=CC(C4)C3C2=O)CC1` (centres undefined), the “plate-normalized OD600 growth” value was found to be 0.243 (temperature: 15°C, 48 h) and 0.611 (temperature: 37°C, 24 h).
The like results for `CSc1nc(C)c(C(C)=O)cc1C#N` were, in that order, 0.244 and 0.621.
As to `O=C(c1ccccc1[N+](=O)[O-])N1CCN(C(c2ccccc2)c2ccccc2)CC1`, the “plate-normalized OD600 growth” value is, setting by setting: (temperature: 15°C, 48 h) 0.259; (temperature: 37°C, 24 h) 0.627.
Turning to `CN(Cc1ccccc1)C1CC(=O)N(c2ccc(C(=O)O)cc2)C1=O` (centres undefined), the “plate-normalized OD600 growth” value reads like this: (temperature: 15°C, 48 h) 0.246; (temperature: 37°C, 24 h) 0.621.
On the same counts, the results for `O=C(/C=C/c1ccc(-c2ccc(F)cc2)o1)c1cccs1` are 0.253 and 0.617.
With `N#CC1=C(N)Oc2cc(N)ccc2C1c1ccc(Br)s1` (centres undefined), the “plate-normalized OD600 growth” value stood at 0.262 (temperature: 15°C, 48 h) and 0.636 (temperature: 37°C, 24 h).
The like results for `COc1ccc2nc3c(nc2c1)C(=O)c1ccccc1-3` were, in that order, 0.234 and 0.611.
